Bioassay records: PubChem, several laboratories
Vif inh: inhibitors of HIV Vif; HEK293T cells, Vif self-association by quenched fluorescence, imaging, 24 h; 340,000 compounds, 0.35% hits; inhibition, % at 7.49 µM; in the data active = inhibition above about 50%, passing the limit was not always enough; inconclusive = no clear call, values can overlap the other calls; inactive = below about 31%
INS-1E GSIS act: primary screen for activators of insulin secretion dependent on glucose, INS-1E cells, GLuc reporter luminescence; INS-1E GLuc reporter insulin secretion, 2-3 h; activation, % at 16.6 µM; 370,000 compounds, 0.61% hits; AID 743287;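 active = lowest replicate activation of at least 40%, so every replicate reaches that level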;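 note: 0% = median of neutral control wells and 100% = median of IBMX positive control wells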
Neddyl block: cullin neddylation inhibition | 360,000 compounds, 0.58% hits | inhibition, % at 25 µM | TR-FRET cullin neddylation, biochemical; in the data active = inhibition above about 36%
dFosB activator: activators of mouse delta FosB homodimer; AID 493131; purified delta FosB, TAMRA-CDK5 oligo fluorescence polarization; percent of positive-control signal above neutral wells; activation, % at 25 µM; 340,000 compounds, 0.99% hits;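 active = mean activation above about 17%, with every replicate also reaching it, limit read from the data, passing the limit was not always enough; inconclusive = only one of the two conditions met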
Target sequence (P13346 whole entry, looked up): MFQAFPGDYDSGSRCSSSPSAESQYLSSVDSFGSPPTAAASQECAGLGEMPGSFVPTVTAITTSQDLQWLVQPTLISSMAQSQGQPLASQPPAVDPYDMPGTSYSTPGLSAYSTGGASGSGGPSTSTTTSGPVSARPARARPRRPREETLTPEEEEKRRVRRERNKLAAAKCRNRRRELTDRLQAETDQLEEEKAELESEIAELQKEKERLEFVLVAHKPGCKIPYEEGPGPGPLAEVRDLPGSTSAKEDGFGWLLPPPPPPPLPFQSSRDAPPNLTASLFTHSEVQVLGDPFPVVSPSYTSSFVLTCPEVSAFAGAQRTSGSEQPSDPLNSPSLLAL
A1 inh: inhibitors of the anti-apoptotic protein A1, read as caspase activation; MEF A1-2A-BIM cells, Caspase-Glo 3/7 luminescence, 3 h; percent of clofoctol response, vehicle zero; caspase activation, % (test concentration not listed); 330,000 compounds, 0.066% hits;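 active = over half of replicate activation scores above 10%, or exactly half above 10 with the replicate mean above 10; inconclusive = replicate mean below 10 yet half the replicates above 10; inactive = over half of replicates below 10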
* marks the source's active call; other numbers are inactive results; i = inactive; ? = inconclusive; nt = no result given; ! = not confirmed by another sample. Most compounds without a hit are left out; they make up all but 1.9% or so of the library.

SMILES	Vif inh	INS-1E GSIS act	Neddyl block	dFosB activator	A1 inh
O=C(N[C@H]1CC[C@H](CCNS(=O)(=O)c2ccc(Cl)cc2)O[C@H]1CO)c1cccc(F)c1	nt	-10	nt	nt	nt
COc1ccccc1-[n+]1c(C)cc(/C=C2\Sc3ccccc3N2C)cc1C	nt	-87	-99	10	0
COc1cc2[nH]c3c(N4CCN(c5ccc(Cl)cc5)CC4)ncnc3c2cc1OC	-6	15	31	5	0
Cc1ccc(CNC(=O)Cn2c(=O)c3sccc3n(Cc3ccc([N+](=O)[O-])cc3)c2=O)cc1	-4	42*	-7	-4	0
COc1ccc(C(=O)Nc2nnc(-c3ccco3)s2)cc1	3	52*	1	6	-7
COc1ccc(-c2nc(C(=O)O)cs2)cc1OC	9	71*	6	1	0
Cc1ccc(NS(=O)(=O)c2ccc(NC(=O)c3ccccc3C(=O)O)cc2)c(C)c1	-4	1	-6	3	1
CCC(=O)OCCNc1cc(Sc2nc3ccccc3s2)c2nonc2c1[N+](=O)[O-]	-7	18	-16	1	3
Cc1cc(-c2nnc(SCC(=O)c3ccc(Cl)cc3)o2)no1	92*	4	-188	4	0
O=C(c1ccc(F)cc1)N1C[C@@H]2N[C@H](C1)C2c1ccc(/C=C/c2ccccc2)cc1 (stereo partly specified)	nt	119*!	nt	nt	nt
CCc1nnc(NC(=O)c2cccc(S(=O)(=O)N(C)c3ccccc3)c2)s1	-4	-2	8	-8	0
Clc1ccc(C2Nc3cccc4cccc(c34)N2)cc1	-5	-4	-18	2	-1
O=C(O)c1ccc(-n2nnnc2SCc2ccccc2F)cc1	4	61*	-6	8	0
CCCCCc1c(-c2ccc(F)cc2F)ncn1CCc1ccccc1OC	nt	104*	0	nt	nt
Oc1cc(O)cc(/C=C/c2ccc(O)c(O)c2)c1	-2	nt	60*	-2	-6
CC(C)NC(=O)N(C)C[C@H]1Oc2ncc(-c3cncnc3)cc2C(=O)N([C@@H](C)CO)C[C@H]1C	nt	11	nt	nt	nt
CCCCc1c(-c2ccccc2OC)ncn1Cc1ccc(C)cc1	nt	66*	nt	nt	nt
CCN1CCN(c2ccc(S(=O)(=O)N3CCCCC3)cc2NC(=O)c2cc3ccccc3o2)CC1	nt	46*	30	5	0
CCCN1CCc2c(sc(NC(=O)c3ccc(S(=O)(=O)N(C)c4ccccc4)cc3)c2C(N)=O)C1	nt	-4	11	42*	1
O=C(Nc1cccc(NC(=O)c2ccccc2Cl)c1)c1cccs1	-2	-16	0	-2	-1
Cc1ccc(C(=O)Nc2ccc(N3CCCC3)cc2)c(C)c1	-3	7	7	49*	0
CCCCCCCCCCCCCCCCn1cc[n+](C)c1	0	186*	20	-178	0
Cc1ccc2nc(N(CCCN(C)C)C(=O)c3ccc(S(=O)(=O)N4CCc5ccccc5C4)cc3)sc2c1	1	2	11	15	4
COc1cc(/C=C/C(=O)OCC(=O)NCCc2ccc(F)cc2)ccc1OC(F)F	-13	nt	18	7	0
CN1CCc2c(sc(NC(=O)c3ccco3)c2C(N)=O)C1	1	7	23	-3	0
SMILES	Vif inh	INS-1E GSIS act	Neddyl block	dFosB activator	A1 inh
COc1ccc(CCNC(=O)CSc2cccc3cccnc23)cc1OC	4	41*	5	0	0
Cc1noc(C)c1NC(=O)N(C)C[C@@H]1Oc2ccc(NC(=O)Nc3ccccc3)cc2CC(=O)N([C@H](C)CO)C[C@@H]1C	nt	7	nt	nt	nt
CC(C)[C@H]1CC=CC[C@@H](C)Oc2ccccc2C(=O)N(C)[C@H](C(C)C)C(=O)N1 (mixture of isomers)	nt	-4	nt	nt	nt
O=C(N[C@H]1CC[C@H](CCNS(=O)(=O)c2ccc(F)cc2)O[C@@H]1CO)C1CCOCC1	nt	6	nt	nt	nt
COc1cc(/C=N/n2c(-c3n[nH]c4c3CCC4)n[nH]c2=S)ccc1O	6	37	11	3	-1
O=C1Nc2ccccc2S/C1=C/Nc1cccc(Cl)c1	123*	nt	0	1	-2
Cc1ccc(CNC(=O)Cn2c(=O)n(CC(=O)N3CCCCC3)c(=O)c3sccc32)cc1	3	-4	11	-3	1
CSc1ncccc1C(=O)OCc1ccccc1	0	47*	-17	13	0
O=C(C[C@H]1CC[C@@H](NS(=O)(=O)c2ccccc2)[C@H](CO)O1)NCc1ccncn1	nt	16	nt	nt	nt
O=C(O)c1ccc(/C=N/n2cc(-c3ccccc3)[nH]c2=S)cc1	-6	-10	-6	-6	0
Cc1cc(N/N=C/c2cccc(F)c2)nc(NCc2ccccc2)n1	-14	6	0	33*	0
COc1ccc(C(=O)Nc2nnc(SCC(=O)NC3CCCC3)s2)c(OC)c1	8	8	9	-6	-10
CN1CCN(c2ccc(S(=O)(=O)N3CCCCC3)cc2NC(=O)/C=C/c2ccc(OC(F)F)cc2)CC1	2	-29	5	-19	2
O=C(c1ccncc1)N1C[C@@H]2[C@H](c3ccccc31)[C@H](CO)N2C(=O)Nc1ccccc1Cl	nt	-5	nt	nt	nt
Cc1cc(C(=O)N2CCN(c3ccc([N+](=O)[O-])cc3)CC2)co1	86*	-3	-25	-1	1
Cc1noc(C)c1S(=O)(=O)N(C)C[C@H]1Oc2ccc(NS(=O)(=O)c3ccc(Cl)cc3)cc2CC(=O)N([C@@H](C)CO)C[C@H]1C	nt	-5	nt	nt	nt
COc1ccccc1N1C(=O)c2cccc3c(Cl)ccc(c23)C1=O	0	7	-32	-3	7.8*
COc1cccc(/C=C2/Sc3ccc(C(=O)NCCN4CCCC4)cc3NC2=O)c1	4	9	9	36*	1
Cc1ccc(-n2sc3cc(F)ccc3c2=O)c(C)c1	3	207*	0	nt	nt
CCCCCCCC/C=C\CCCCCCCC(=O)NCCO	-1	nt	1	7	0
CC(C)C#Cc1ccc2c(c1)O[C@@H](CN(C)C(=O)C1CCCCC1)[C@@H](C)CN([C@@H](C)CO)S2(=O)=O	nt	-10	nt	nt	nt
Cc1noc(C)c1NC(=O)Nc1ccc2c(c1)C(=O)N([C@H](C)CO)C[C@@H](C)[C@@H](CN(C)S(=O)(=O)c1ccccc1)O2	nt	22	nt	nt	nt
CC(C)(C)OC(=O)N1CCCN(C(=O)c2ccc(Cl)cc2)CC1	-1	192*	2	-9	-1
Nc1nccnc1C(=O)OCC(=O)NCCc1ccc(S(N)(=O)=O)cc1	16	42	63*	-4	0
CNC(=O)C[C@H]1CC[C@H]2[C@H](COc3ccc(NC(=O)Nc4cccc(Cl)c4)cc3C(=O)N2C)O1	nt	-10	nt	nt	nt
